Pf Dd2 inh: inhibitors of Plasmodium falciparum Dd2 growth | P. falciparum Dd2 growth, SYBR Green, 72 h | Potency, µM (highest dose often 28.9 µM), for inactives: at the top dose activity, negative = inhibition, most hits filed as inhibitors | 4.3% of 120,000 active | AID 1347417; active = well fitted inhibition curve with a large enough effect;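 note: plate controls were DMSO vehicle for no effect and reference drug for full effect; nearly all actives have a fitted effect of over 65% in size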
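Readout: SYBR Green fluorescence, 485 nm excitation, 535 nm emission, after ~16 h lysis at 37C. Before that, Dd2-infected red cells (2.5% hematocrit) grew 72 h with compound, 29 uM top final concentration.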
Numbers without * were called inactive; i = inactive; [ ] = dose if it differs, or a comment. The full list was thinned out, with hits kept by preference. Potency is the fitted concentration of half-maximal effect.

SMILES	Pf Dd2 inh
CCC(CC)C(=O)N[C@H]1CO[C@H]2[C@@H]1OC[C@H]2O	4%[44.1 µM]
COCC1CN(C(C)=O)CC12CCN(C(=O)CCCc1ccccc1)CC2 (stereo unspecified)	i
CCOc1cc(CN2CCC(C(Cc3ccccc3F)N(C)C(=O)c3cccs3)CC2)ccc1O (stereo unspecified)	4µM*
COc1ccccc1C(=O)Nc1cc2c(cc1N1CCCC1)n(C)c(=O)c(=O)n2C	-2%
CN(C)C(=O)c1n[nH]c2c1CN(C(=O)CCc1ccccc1)CC2	-22%
COc1ccc(OC)c(CN2CCC3(CC2)OCCN(Cc2ccccc2)C3=O)c1	-19%[44.1 µM]
CC(=O)c1ccc(NC(=O)CCCc2nc(-c3cccc(C)c3)no2)cc1	-7%
CC(C)C1=NOC2(CCCN([S+](=O)([O-])c3cccc(C(F)(F)F)c3)C2)C1 (stereo unspecified)	-21%
COc1ccc(-c2c(C)c3ccc(O)c(CN4CCCC(C)C4)c3oc2=O)cc1OC (stereo unspecified)	11µM*
COc1ccc(Cl)cc1NC(=O)CSc1cn(CC(=O)N2CCCCC2)c2ccccc12	-20%
NCc1ccc(-c2ccccn2)cc1	-18%[44.1 µM]
COCCNc1ccc2nnc(-c3ccc(C)cn3)n2n1	-20%[44.1 µM]
CCS(=O)(=O)c1nc(S(=O)(=O)c2ccc(C)cc2)c(NC)s1	-5%
COCCOCC(=O)N1CCCN(C(=O)C2CC2)C(c2ccccc2)CC(=O)NCC1 (stereo unspecified)	19%
O=C1NCc2ccccc2CC12CCN(Cc1cc(F)ccc1O)C2 (stereo unspecified)	11µM*
CC(C)CNC(=O)CC(c1cccc([N+](=O)[O-])c1)c1c[nH]c2ccccc12 (stereo unspecified)	i
O=C1COc2ccc(-c3ccc(F)cc3)nc2CN1Cc1ccccc1F	-13%[44.1 µM]
O=C(Nc1ccc(F)cc1)c1cc(-c2ccc[nH]2)n[nH]1	i
Cc1cc2c(n1-c1ccc(C(=O)NCC(C)c3ccccc3)cc1)CCCC2 (stereo unspecified)	10µM*
COc1ccc(C(CNC(=O)Cc2ccc(Cl)cc2)N2CCOCC2)cc1 (stereo unspecified)	i
COc1ccccc1CCC(=O)NC1CCN(c2cc(-c3ccccc3)[nH]n2)CC1	i
N#Cc1ccc(CN2CCC3(CC2)CN(c2ccncn2)CC3CO)cc1 (stereo unspecified)	-13%
Cc1ccc(NC(=O)C2CCCN(S(=O)(=O)c3cccc4cccnc34)C2)cc1Cl (stereo unspecified)	-1%
CCC1=Nc2cc(C(=O)NC3CCCC3)ccc2Sc2ccc(Cl)cc21	4.5µM*
O=C(Cn1c(-c2cccs2)cc2ccccc21)NCCCN1CCN(c2ccccc2F)CC1	8.9µM*
SMILES	Pf Dd2 inh
COCC1CCN(CC2(O)CCCN(Cc3cccc(F)c3F)C2=O)CC1 (stereo unspecified)	-24%
O=C(NC1CC1)c1ccc2c(c1)OCCN(c1cccc(OC(F)(F)F)c1)C2	3.5µM*
O=C(NCc1ccc(F)cc1F)c1nnn2c1COC(c1ccc(Cl)cc1)C2 (stereo unspecified)	i
O=C(CCC[C@@H]1[C@H]2CCCN3CCC[C@@H](CN1C(=O)c1cccnc1)[C@@H]23)N1CCCC1	3%
N#Cc1ccccc1CN1CCCC(C(=O)NCc2ccccc2)CCNC(=O)CC1 (stereo unspecified)	i
CCOC(=O)c1cnc2ccccc2c1Nc1ccc(N2CCOCC2)cc1	28%
Cn1cc(-c2cc3n(n2)CCC(=O)N3CCCC(=O)NCc2ccccc2)c2ccccc21	-10%
CN1CCC(Cn2ccc3c(N4CCOCC4)nc(-c4ccc5cn[nH]c5c4)cc32)CC1	3.5µM*
CC1=C(C(=O)NCc2ccc(C)cc2)C2(CCCCC2)OC1=O	69%
C=CCNC(=O)CCc1c(C)nn(-c2ccccc2)c1Oc1ccccc1	-22%
CN1[C@@H](CCC(=O)Nc2ccccc2)CNC(=O)[C@@H]2[C@H]1CCN2Cc1ccc(C(F)(F)F)cc1	i
CCCCc1nn(CC(=O)N2CCSCC2)c(=O)n1CCc1ccccc1	-1%
CN(C)CC(=O)Nc1ccc2n(c1=O)C[C@H]1C[C@@H]2CN(S(=O)(=O)c2ccccc2)C1	-19%[44.1 µM]
CC(C)c1nc2ccc(C(=O)NCc3ccc(N(C)C)cc3)cc2o1	22%
Cc1cc(C(=O)N2C[C@@H](CO)[C@H](N(C)C)C2)no1	35%
COc1ccc(C)cc1NC(=O)Cn1c(=O)c(-c2noc(C)n2)c2n(c1=O)CCCCC2	-5%
Cc1[nH]c2ccc(C(=O)N[C@H]3CCOC[C@H]3C3CCOCC3)cc2c1C	-1%
COc1cc(F)cc(-c2cnc3[nH]cc(CC(=O)NCc4cccnc4)c3c2)c1	i
COc1ccc(-c2coc3c2c(C)cc2oc(=O)c(C)c(C)c23)cc1	-18%
Cc1ccccc1Nc1cnc2ccc(N3CCOCC3)nn12	-7%[44.1 µM]
CCN1CCC(N2CC(Oc3cccc(C(=O)NCC4CC4)c3)C2)CC1	5%
Cc1ccc(S(=O)(=O)c2cn(Cc3ccccc3)c3cc(N4CCCC4)c(F)cc3c2=O)cc1	6.3µM*
COc1cccc(CNC(=O)[C@@H]2C[C@@H](O)CN2C2CCN(C(=O)c3ccc(OC)nc3)CC2)c1	i
CCN1CCCC(c2nc3ccc(C)cc3c(=O)[nH]2)C1 (stereo unspecified)	-17%[44.1 µM]
CNCCN1C(=O)CC[C@H]2CN(C(=O)Cc3cccs3)CC[C@H]21	-9%

Source: PubChem (National Center for Advancing Translational Sciences (NCATS))
